The record followed here is PubChem BioAssay (NCI).

The panel holds about 83,000 compounds, 20% with a hit somewhere; the sample as a whole holds those more often.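 The endpoint reported here, percent growth, reads 100 for growth as untreated, 0 for no net growth and -100 for all cells dead.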 Activity calls are given as the source filed them.

The test system of this assay is BT-549 breast. Put plainly: NCI-60 one-dose screen, 48 h (100 = growth as untreated, 0 = no growth, -100 = all killed). The conditions noted are these: 10 µM unless noted. The protocol: Growth inhibition of the BT-549 human tumor cell line is measured as a screen for anti-cancer activity. Cells are grown in 96 well plates and exposed to the test compound for 48 hours. Compounds are tested at a single concentration, which is 10^-5 M for most compounds. The reported endpoint is percent growth (GI% or GIPRCNT), where numbers from 0 - 100% represent growth inhibition, and numbers from -100% - 0 represent cell death. For example, a value of 40 represents 60% growth inhibition. A value of 0 means no net growth occurred over the course of the experiment. A value of -40 indicates 40% of cells at the beginning of the experiment died by the end of the experiment. A value of -100 means all cells are dead at the end of the experiment.
NCI-60 Human Tumor Cell Lines Screen was performed using the standard one-dose NCI protocol, which is described in more detail at https://dtp.cancer.gov/discovery_development/nci-60/default.htm.
Compounds with GIPRCNT values below 10 were considered active. Activity score was based on GIPRCNT using the following formula: […]
Score is 0 for GIPRCNT values of 100 or above, 50 for GIPRCNT values of 0, and 100 for GIPRCNT values of -100.
In the case of `Nc1ncc(-c2ccc3ncnc(N4CCc5ccc(Cl)cc54)c3c2)cn1`, the growth is -25% (active). The same measure for `CCOc1ccc(N2C(=O)CCSC2=S)cc1`: 108% (inactive); for `COC(=O)[C@@H](Cc1c[nH]c2ccccc12)NC[C@@H](O)CN1C(=O)/C(=C\c2cc(OC)c(OC)c(OC)c2)c2ccccc21`: 68.4% (inactive); for `COc1ccc(C2=NN3C(C2)c2cc(Br)ccc2OC3c2ccncc2)cc1` (stereo not given): 76.6% (inactive). Regarding `COc1ccc(C2CC(=O)Oc3c(OC)c4c(c(OC)c32)OCO4)cc1` (stereo not given), the growth was 87.6% (inactive). For the molecule `CCCCCCCCOC(=O)c1c(C)[nH]c(/C=C2\N=C(c3ccc[nH]3)C=C2OC)c1C`, the growth is 10.4% (inactive).

On to `CSc1nc(CC(C)C)c(C#N)c(=O)n1C`, for which the growth was 58.8% (inactive). Consider `Cc1ccc(-c2nn(CC(=O)N3CCOCC3)c(N)c2C#N)cc1`, for which the growth was 98.7% (inactive). As to `C=C1CC[C@@H]2[C@](C)(COC(C)=O)[C@H](OC(C)=O)CC[C@@]2(C)[C@@H]1CC(Nc1ccc(S(=O)(=O)Nc2nccc(C)n2)cc1)C1=CCOC1=O` (stereo not given in full), the growth is -2.66% (active). With `O=CN1N=C(c2cccc(Nc3ccncc3)c2)CC1c1ccc2c(c1)OCO2` (stereo not given), the growth was 106% (inactive).

Take `Cc1nc2ccccc2c(/C=C/c2ccc(Br)cc2)c1C(=O)/C=C/c1ccccc1`: the growth is 21.7% (inactive). The same measure for `COC(=O)c1nc(-c2ccc(C)cc2)oc1N1CCOCC1`: 87.1% (inactive).

Consider `CN1CCN(c2ccc(Nc3ncc4[nH]c(=O)n(Cc5ccccc5N)c4n3)cc2)CC1`, for which the growth was 97.8% (inactive). Regarding `CC1OC(C(=O)N2CCN(CCO)CC2)CC1COC1CCCCC1` (stereo not given), the growth was 90.2% [50 µM] (inactive).

Take `O=c1c(/C=C/c2c(O)ccc3ccccc23)nnc2sc(-c3cccc([N+](=O)[O-])c3)nn12`: the growth is 65.1% (inactive). In the case of `O=C1N/C(=N/N=C(c2ccccc2)c2ccccc2)S/C1=C\c1ccc(Br)cc1`, the growth is 97% (inactive). `COc1ccc(S(=O)(=O)N(C)c2oc(-c3ccc(Cl)cc3)nc2C#N)cc1`: the growth is 74.7% (inactive). For the molecule `CNC(=O)c1cc(Oc2ccc3nc(NC(=O)c4cc(C(F)(F)F)cc(C(F)(F)F)c4)sc3c2)ccn1`, the growth is 11.4% (inactive). `[2H]C([2H])([2H])Oc1ccc(/C=C/C(=O)/C=C(/C=C/c2ccc(OC([2H])([2H])[2H])c(OC([2H])([2H])[2H])c2OC([2H])([2H])[2H])OB(F)F)c(OC([2H])([2H])[2H])c1OC([2H])([2H])[2H]`: the growth was 78.6% (inactive). As for `O=C(NCCN1CCOCC1)c1cncnc1Nc1ccc2c(ccn2Cc2ccccn2)c1`, the growth is 102% (inactive). The same measure for `O=C(CN1C(=O)c2ccccc2S1(=O)=O)Nc1nc(-c2cc3ccccc3oc2=O)cs1`: 105% (inactive); for `CN(C)CCCN(CCC1CCCCC1)CCC1CCCCC1`: 86% (inactive); for `COC(=O)[C@H](C)NC(=O)[C@@H]1CCCN1C(=O)CNC(=O)[C@H](C)N`: 109% (inactive). On to `COc1cc2c(c(OC)c1OC)CCC(c1cccc(NC(=O)c3cccc(Cl)c3)c1)O2` (stereo not given), for which the growth is 97.2% (inactive).

`O=c1cc(-c2nccc3c2[nH]c2ccccc23)c2cc(Cl)ccc2o1`: the growth is 36.1% (inactive).

With `Nc1ncc(-c2ccc3ncnc(N4CCc5cc(F)c(Cl)cc54)c3c2)cc1C=O`, the growth is 9.08% (active).

Turning to `O=C(OCc1ccc2c(Br)cc(Br)c(O)c2n1)N1CCN(C(=O)c2cc3ccccc3[nH]2)CC1`, the growth is 56% (inactive).

For `Cc1cc2c(c(C)n1)CN(C(=O)Nc1nc(-c3cncs3)ccc1N)C2`, the growth was 105% (inactive).

In the case of `COc1cccc(C2C(C#N)=C(N)Oc3c2ccc2ccccc32)c1` (stereo not given), the growth was 28.3% (inactive). The same measure for `COc1cccc(NC(=O)c2sc3nc(C)c(C(=O)c4ccccc4)cc3c2N)c1`: 91.8% (inactive); for `CN1C(=O)N(C)C2C1NN=c1s/c(=C\c3ccccc3F)c(=O)n12` (stereo not given): 18.9% (inactive).

For the molecule `CC(=O)CC(=O)c1ccccc1.[Cu+2]`, the growth was 114% (inactive). Consider `O=C1c2cccnc2C(=O)c2c1c(C(=O)OCCCN1CCOCC1)c1ccccn21`, for which the growth is -38.7% (active). The same measure for `Cc1ccc(S(=O)(=O)N(CCC(=O)O)c2ccccc2)cc1`: 93.2% (inactive). The same measure for `COC(=O)[C@@H](Cc1c[nH]c2ccccc12)NC(=O)[C@H](Cc1ccccc1)NCc1ccncc1`: 96.5% (inactive); for `Cc1ccc(-c2nnc(SCc3nc(N)nc(Nc4ccccc4F)n3)n2-c2ccccc2)cc1`: 97.9% (inactive). The same measure for `[2H]C([2H])([2H])Oc1c(F)cccc1/C=C/C(=O)/C=C(O)/C=C/c1cccc(F)c1OC([2H])([2H])[2H]`: 97.6% (inactive); for `CCCCCCC/C=N/NC(=O)c1ccc(-n2cc(-c3ccccc3)nn2)cc1`: 82.1% (inactive). As for `COc1ccc(NC(=O)c2ccc(NC3=C(c4ccc(Cl)cc4)C(=O)NC3=O)cc2)cc1`, the growth is 82.1% (inactive). As to `COc1ccc(C(c2cc(OC)c(OC)c(OC)c2)n2cncn2)cc1O` (stereo not given), the growth was 11.3% (inactive).
